Results as given in the supplement of paper PMC9334596.
Values joined by “and” are separate entries in the source; they are usually repeats but may differ in a detail not shown here. Identical values can stand only once. Whole data set: some 5,300 compounds, median “PER2::LUC luminescence relative to vehicle control” near 0.96, cut for the highest 2% near 1.3. Shown is part of a subset that was picked to be rich in the highest values.

Tested on: mPer2Luc MEF
Experiment: PER2::LUC luminescence relative to vehicle control (fold of vehicle); higher = higher PER2::LUC reporter signal
Conditions: 10 µM
Procedure, shortened: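 Compounds from commercial libraries were added at 10 μM to 384-well plates seeded 48 h earlier with ~3000 mPer2Luc mouse embryonic fibroblasts per well. The cells were kept in DMEM with 10% FBS at 37 °C and 5% CO2. Luminescence was read with ONE-Glo 24 h and 30 h after treatment, then an alamarBlue viability assay was run. Values are PER2::LUC luminescence relative to vehicle control, as fold change.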

## CCCCC/C=C\CCC(=O)N[C@H]1[C@H](Oc2c3cc4cc2Oc2ccc(cc2Cl)[C@@H](O[C@@H]2O[C@H](CO)[C@@H](O)[C@H](O)[C@H]2NC(C)=O)[C@@H]2NC(=O)[C@H](NC(=O)[C@@H]4NC(=O)[C@H]4NC(=O)[C@@H](Cc5ccc(c(Cl)c5)O3)NC(=O)[C@H](N)c3ccc(O)c(c3)Oc3cc(O)cc4c3)c3ccc(O)c(c3)-c3c(O[C@H]4O[C@H](CO)[C@@H](O)[C@H](O)[C@@H]4O)cc(O)cc3[C@@H](C(=O)O)NC2=O)O[C@H](CO)[C@@H](O)[C@@H]1O
Time after treatment 24 h
  PER2::LUC luminescence: 0.886
Time after treatment 30 h
  PER2::LUC luminescence: 0.953

## COc1ccc(-c2coc3cc(O)cc(O)c3c2=O)cc1
Time after treatment 24 h
  PER2::LUC luminescence: 1.83
Time after treatment 30 h
  PER2::LUC luminescence: 1.97

## COc1cc2nccc(Oc3ccc(NC(=O)Nc4ccc(F)cc4F)c(F)c3)c2cc1OC
Time after treatment 24 h
  PER2::LUC luminescence: 0.785
Time after treatment 30 h
  PER2::LUC luminescence: 0.689

## O=C(O)c1ccc2nc(-c3cc(Cl)cc(Cl)c3)oc2c1
Time after treatment 24 h
  PER2::LUC luminescence: 1.42
Time after treatment 30 h
  PER2::LUC luminescence: 1.43

## COc1ccc2[nH]c([S@@+]([O-])Cc3ncc(C)c(OC)c3C)nc2c1
Time after treatment 24 h
  PER2::LUC luminescence: 1.02 and 1.01 and 1.11
Time after treatment 30 h
  PER2::LUC luminescence: 1.01 and 0.923 and 1.08

## CC(C)C[C@H](N)C(=O)N[C@H](C(=O)N[C@H](C(=O)N[C@@H](Cc1ccc(O)cc1)C(=O)N1CCC[C@H]1C(=O)N[C@@H](Cc1c[nH]c2ccccc12)C(=O)N[C@H](C(=O)N[C@@H](CCC(N)=O)C(=O)N[C@@H](CCCN=C(N)N)C(=O)O)[C@@H](C)O)C(C)C)C(C)C
Time after treatment 24 h
  PER2::LUC luminescence: 0.942
Time after treatment 30 h
  PER2::LUC luminescence: 0.916

## COc1ccc(-c2coc3c(O)c(O)c(OC)cc3c2=O)cc1
Time after treatment 24 h
  PER2::LUC luminescence: 1.31
Time after treatment 30 h
  PER2::LUC luminescence: 1.23

## CC(C)(C)[Si](C)(C)Oc1ccc2oc(=O)c3c(c2c1)CCCN3
Time after treatment 24 h
  PER2::LUC luminescence: 1.14
Time after treatment 30 h
  PER2::LUC luminescence: 1.15

## COc1ccc2c(=O)c(-c3ccc(O)cc3)coc2c1
Time after treatment 24 h
  PER2::LUC luminescence: 1.39
Time after treatment 30 h
  PER2::LUC luminescence: 1.62

## O=C[C@H](O)[C@@H](O)[C@H](O)CO (racemic)
Time after treatment 24 h
  PER2::LUC luminescence: 0.94
Time after treatment 30 h
  PER2::LUC luminescence: 1.06

## COc1ccc(-c2coc3c(OC)c(OC)cc(O)c3c2=O)cc1
Time after treatment 24 h
  PER2::LUC luminescence: 1.01
Time after treatment 30 h
  PER2::LUC luminescence: 1.13

## COc1ccc(-c2coc3cc(O)ccc3c2=O)cc1S(=O)(=O)O
Time after treatment 24 h
  PER2::LUC luminescence: 1
Time after treatment 30 h
  PER2::LUC luminescence: 0.898

## CC[C@H](C)[C@@H]([C@@H](CC(=O)N1CCC[C@H]1[C@H](OC)[C@@H](C)C(=O)N[C@@H](Cc1ccccc1)c1nccs1)OC)N(C)C(=O)[C@@H](NC(=O)[C@@H](NC)C(C)C)C(C)C
Time after treatment 24 h
  PER2::LUC luminescence: 0.338
Time after treatment 30 h
  PER2::LUC luminescence: 0.385

## CCCCOc1ccc(C(=O)Nc2ccc(F)cc2F)cc1
Time after treatment 24 h
  PER2::LUC luminescence: 1.29
Time after treatment 30 h
  PER2::LUC luminescence: 1.34

## COc1ccnc(C[S+]([O-])c2nc3cc(-n4cccc4)ccc3[nH]2)c1C (stereo not drawn)
Time after treatment 24 h
  PER2::LUC luminescence: 1.07
Time after treatment 30 h
  PER2::LUC luminescence: 1.05

## CC1(C)[C@@H](O)CC[C@]2(C)[C@H]3C(=O)C=C4[C@@H]5C[C@@](C)(C(=O)O)CC[C@]5(C)CC[C@@]4(C)[C@]3(C)CC[C@@H]12
Time after treatment 24 h
  PER2::LUC luminescence: 1.22 and 0.966
Time after treatment 30 h
  PER2::LUC luminescence: 1.5 and 0.907

## CC(=O)O[C@@H]1C[C@@]23C[C@@]24CC[C@H](O[C@@H]2OC[C@@H](O)[C@H](O)[C@H]2O)C(C)(C)[C@@H]4CC[C@H]3[C@]2(C)C[C@@H]3O[C@]4(C[C@@H](C)[C@@H]3[C@@]12C)O[C@H](O)[C@@]1(C)O[C@@H]41
Time after treatment 24 h
  PER2::LUC luminescence: 0.888
Time after treatment 30 h
  PER2::LUC luminescence: 0.982

## COc1ccccc1-c1nc(-c2ccccn2)no1
Time after treatment 24 h
  PER2::LUC luminescence: 0.948
Time after treatment 30 h
  PER2::LUC luminescence: 0.943

## C#CCCC(=O)O
Time after treatment 24 h
  PER2::LUC luminescence: 1.07
Time after treatment 30 h
  PER2::LUC luminescence: 0.985

## COc1ccc(C[C@H]2c3cc(OC)c(OC)cc3CC[N+]2(C)C)cc1OC
Time after treatment 24 h
  PER2::LUC luminescence: 0.944
Time after treatment 30 h
  PER2::LUC luminescence: 0.889

## O=C(O)CCC/C=C\C/C=C\C/C=C\C/C=C\CCCCCO
Time after treatment 24 h
  PER2::LUC luminescence: 0.987
Time after treatment 30 h
  PER2::LUC luminescence: 0.936

## O=c1c(-c2ccc(O)cc2)coc2cc(O)cc(O)c12
Time after treatment 24 h
  PER2::LUC luminescence: 1.07
Time after treatment 30 h
  PER2::LUC luminescence: 1.06

## COc1cc2c(cc1OC)[C@H]1[C@@H](C)c3ccc(OC)c(OC)c3CN1CC2
Time after treatment 24 h
  PER2::LUC luminescence: 0.954
Time after treatment 30 h
  PER2::LUC luminescence: 0.973

## Cc1c(OCC(F)(F)F)ccnc1C[S@@+]([O-])c1nc2ccccc2[nH]1
Time after treatment 24 h
  PER2::LUC luminescence: 1.68 and 1.14
Time after treatment 30 h
  PER2::LUC luminescence: 1.73 and 1.12

## CC1(C)[C@@H](O)CC[C@]2(C)[C@H]3C(=O)C=C4[C@H]5C[C@@](C)(C(=O)O)CC[C@]5(C)CC[C@@]4(C)[C@]3(C)CC[C@@H]12
Time after treatment 24 h
  PER2::LUC luminescence: 0.97
Time after treatment 30 h
  PER2::LUC luminescence: 0.899

## C[C@@H](O)[C@H]1C(=O)N2C(C(=O)O)=C(SC3CN(C4=NCCS4)C3)[C@H](C)[C@H]12
Time after treatment 24 h
  PER2::LUC luminescence: 1.03
Time after treatment 30 h
  PER2::LUC luminescence: 1.01

## COc1cc(-c2coc3cc(OC)c(OC)c(OC)c3c2=O)cc(OC)c1OC
Time after treatment 24 h
  PER2::LUC luminescence: 0.972
Time after treatment 30 h
  PER2::LUC luminescence: 0.969

## CC1(C)[C@@H](OC(=O)CCC(=O)O)CC[C@]2(C)[C@H]3C(=O)C=C4[C@@H]5C[C@@](C)(C(=O)O)CC[C@]5(C)CC[C@@]4(C)[C@]3(C)CC[C@@H]12
Time after treatment 24 h
  PER2::LUC luminescence: 0.965 and 0.646
Time after treatment 30 h
  PER2::LUC luminescence: 0.891 and 1.01

## C=CC(C1=CC(=O)C(OC)=CC1=O)c1ccc(OC)cc1 (stereo not drawn)
Time after treatment 24 h
  PER2::LUC luminescence: 1.16
Time after treatment 30 h
  PER2::LUC luminescence: 1.02

## COc1cc(-c2coc3cc(O[C@@H]4O[C@H](CO)[C@@H](O)[C@H](O)[C@H]4O)c(OC)c(O)c3c2=O)cc(O)c1OC
Time after treatment 24 h
  PER2::LUC luminescence: 0.773
Time after treatment 30 h
  PER2::LUC luminescence: 1.31

## CCCCOc1ccc(CC(=O)NO)cc1
Time after treatment 24 h
  PER2::LUC luminescence: 1.01
Time after treatment 30 h
  PER2::LUC luminescence: 1.01

## C=C[C@@](C)(O)CC[C@H]1C(=C)CC[C@H]2C(C)(C)CCC[C@]12C
Time after treatment 24 h
  PER2::LUC luminescence: 0.946
Time after treatment 30 h
  PER2::LUC luminescence: 0.911

## COc1cc(-c2coc3cc(O)c(OC)c(O)c3c2=O)cc(O)c1OC
Time after treatment 24 h
  PER2::LUC luminescence: 1.37
Time after treatment 30 h
  PER2::LUC luminescence: 1.39

## COc1ccc2[nH]c([S+]([O-])Cc3ncc(C)c(OC)c3C)nc2n1 (stereo not drawn)
Time after treatment 24 h
  PER2::LUC luminescence: 0.776
Time after treatment 30 h
  PER2::LUC luminescence: 1.01
